Source: the supplement of paper PMC10849652
About 7,900 targets were measured; listed, in parts, are those with a hit and a random draw of the rest. About 0.6% of all pairs of compound and target were hits.

How the values were obtained:
Assay in all cases: log2 fold change, soluble protein after heating vs DMSO (PISA); higher = thermal stabilisation; K562 cells, 10 uM, 30 min; active = over 0.2 and 3.5 SD of the protein, either way, in both replicates (recomputed)
[1] = compound: C1=CC=C(C=C1)[C@H](COC2=CC3=C(C=C2)NC(=O)N3)NC(=O)C4=CC=CN(C4=O)CC5=CC(=C(C=C5)F)F
Procedure, shortened: (§1)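 Values are thermal stability changes relative to control samples and are taken from duplicates. They are stated as log2 fold changes. Before quantification by TMTpro 16plex LC-MS/MS with equalised channel sums, K562 cells at 2×10^6 cells/mL were treated with 10 μM compound for 30 min, heated in aliquots for 3 min across 48°C-58°C, pooled, extracted in PBS with 0.5% NP-40 at 4°C, and centrifuged at 21,000xg for 90 min to give the soluble supernatant.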

[2] = compound: CC1=C(SC2=C1C(=N[C@H](C3=NN=C(N32)C)CC(=O)N)C4=CC=C(C=C4)Cl)C
Procedure, shortened: as §1

[3] = compound: CC1=C2C(=CC=C1)N=C(N(C2=O)C3=CC=CC=C3C)CN4C=NC5=C(N=CN=C54)N
Procedure, shortened: as §1

[4] = compound: Cc1sc2c(c1C)C(c1ccc(Cl)cc1)=N[C@@H](CC(=O)OC(C)(C)C)c1nnc(C)n1-2
Procedure, shortened: as §1

[5] = compound: c1ccc([C@@H]2C[C@H]2NC2CCNCC2)cc1
Procedure, shortened: as §1

Measured: log2 fold change

MYH16 (UniProt Q9H6N6)
inactive: [1] -0.164 | [2] -0.042 | [3] -0.142 | [4] 0.069 | [5] -0.034

OSBP (UniProt P22059)
inactive: [1] 0.015 | [2] 0.084 | [3] 0.076 | [4] -0.002 | [5] 0.031

NUP210 (UniProt Q8TEM1)
inactive: [1] -0.083 | [2] 0.059 | [3] 0.037 | [4] -0.013 | [5] -0.028

NISCH (UniProt Q9Y2I1)
inactive: [1] 0.044 | [2] -0.02 | [3] 0.036 | [4] 0.044 | [5] -0.044

NRF1 isoform 4 (UniProt Q16656)
inactive: [1] -0.045 | [2] 0.001 | [3] 0.085 | [4] -0.043 | [5] -0.039

NCAPD2 (UniProt Q15021)
Chain of UniProt Q15021 (Q15021 whole entry, looked up): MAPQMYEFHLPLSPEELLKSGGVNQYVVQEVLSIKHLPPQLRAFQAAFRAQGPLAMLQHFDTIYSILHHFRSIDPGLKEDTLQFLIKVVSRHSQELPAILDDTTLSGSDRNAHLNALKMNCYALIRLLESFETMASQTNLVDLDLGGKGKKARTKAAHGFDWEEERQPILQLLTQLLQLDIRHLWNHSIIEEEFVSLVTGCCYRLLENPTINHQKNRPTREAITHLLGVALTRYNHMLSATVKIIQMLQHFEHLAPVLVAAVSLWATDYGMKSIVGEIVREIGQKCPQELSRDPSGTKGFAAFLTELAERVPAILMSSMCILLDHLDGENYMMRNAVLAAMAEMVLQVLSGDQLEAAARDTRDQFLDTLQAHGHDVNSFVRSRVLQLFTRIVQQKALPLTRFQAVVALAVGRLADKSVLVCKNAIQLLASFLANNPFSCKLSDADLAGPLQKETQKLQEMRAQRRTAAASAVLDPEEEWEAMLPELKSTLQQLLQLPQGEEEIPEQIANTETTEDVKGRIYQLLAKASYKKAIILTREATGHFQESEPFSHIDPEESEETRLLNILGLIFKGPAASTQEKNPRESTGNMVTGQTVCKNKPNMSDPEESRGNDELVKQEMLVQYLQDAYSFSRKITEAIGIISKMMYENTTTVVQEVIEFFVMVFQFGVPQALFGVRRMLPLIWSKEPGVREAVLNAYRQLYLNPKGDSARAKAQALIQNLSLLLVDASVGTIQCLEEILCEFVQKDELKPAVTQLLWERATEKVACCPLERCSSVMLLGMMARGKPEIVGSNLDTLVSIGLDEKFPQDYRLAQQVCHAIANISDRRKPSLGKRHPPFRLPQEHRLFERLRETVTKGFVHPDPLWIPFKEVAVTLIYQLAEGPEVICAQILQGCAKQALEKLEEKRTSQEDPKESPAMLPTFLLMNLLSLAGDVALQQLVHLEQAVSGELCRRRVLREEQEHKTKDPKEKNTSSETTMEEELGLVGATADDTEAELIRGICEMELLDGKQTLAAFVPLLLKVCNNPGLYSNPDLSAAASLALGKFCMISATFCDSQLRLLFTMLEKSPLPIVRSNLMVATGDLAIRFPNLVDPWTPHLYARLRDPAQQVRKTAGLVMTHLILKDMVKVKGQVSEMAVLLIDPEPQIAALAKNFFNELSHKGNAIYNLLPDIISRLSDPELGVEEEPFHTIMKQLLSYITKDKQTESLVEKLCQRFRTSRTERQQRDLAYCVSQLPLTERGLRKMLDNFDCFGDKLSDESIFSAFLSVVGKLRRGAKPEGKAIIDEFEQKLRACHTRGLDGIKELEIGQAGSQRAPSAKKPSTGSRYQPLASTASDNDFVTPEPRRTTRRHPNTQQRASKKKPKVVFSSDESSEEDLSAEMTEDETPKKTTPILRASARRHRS
inactive: [1] -0.078 | [2] 0.04 | [3] 0.044 | [4] 0.016 | [5] 0.007

MRPL50 (UniProt Q8N5N7)
inactive: [1] 0.11 | [2] 0.01 | [3] -0.079 | [4] -0.022 | [5] -0.05

NEDD4 isoform 4 (UniProt P46934)
inactive: [1] -0.006 | [2] 0.103 | [3] 0.081 | [4] 0.002 | [5] -0.007

MMS19 isoform 8 (UniProt Q96T76)
inactive: [1] -0.034 | [2] -0.001 | [3] 0.133 | [4] 0.002 | [5] -0.003

MSH2 (UniProt P43246)
inactive: [1] -0.041 | [2] 0.051 | [3] 0.105 | [4] -0.037 | [5] 0.01

PAFAH1B3 (UniProt Q15102)
inactive: [1] -0.076 | [2] 0.139 | [3] 0.128 | [4] -0.132 | [5] -0.096

NFYC (UniProt Q13952)
inactive: [1] 0.002 | [2] 0.063 | [3] 0.036 | [4] 0.014 | [5] -0.014

NDUFA6 (UniProt P56556)
inactive: [1] -0.017 | [2] 0.121 | [3] 0.104 | [4] -0.067 | [5] -0.039

NA, A0A096LPI6
inactive: [1] 0.055 | [2] -0.023 | [3] -0.001 | [4] 0.017 | [5] 0.023

MYH11 isoform 2 (UniProt P35749)
inactive: [1] 0.011 | [2] 0.024 | [3] -0.071 | [4] -0.026 | [5] -0.036

NQO1 (UniProt P15559)
inactive: [1] 0.07 | [2] 0.122 | [3] 0.083 | [4] -0.015 | [5] -0.072

OGFOD2 (UniProt Q6N063)
inactive: [1] 0.124 | [2] 0.097 | [3] 0.024 | [4] 0.091 | [5] 0.053

MRPS21 (UniProt P82921)
inactive: [1] -0.238 | [2] 0.032 | [3] 0.013 | [4] 0.116 | [5] -0.016

NELFB isoform 2 (UniProt Q8WX92)
inactive: [1] -0.098 | [2] 0.12 | [3] 0.123 | [4] -0.05 | [5] -0.023

NCOA7 (UniProt Q8NI08)
Chain of UniProt Q8NI08 (Q8NI08 whole entry, looked up): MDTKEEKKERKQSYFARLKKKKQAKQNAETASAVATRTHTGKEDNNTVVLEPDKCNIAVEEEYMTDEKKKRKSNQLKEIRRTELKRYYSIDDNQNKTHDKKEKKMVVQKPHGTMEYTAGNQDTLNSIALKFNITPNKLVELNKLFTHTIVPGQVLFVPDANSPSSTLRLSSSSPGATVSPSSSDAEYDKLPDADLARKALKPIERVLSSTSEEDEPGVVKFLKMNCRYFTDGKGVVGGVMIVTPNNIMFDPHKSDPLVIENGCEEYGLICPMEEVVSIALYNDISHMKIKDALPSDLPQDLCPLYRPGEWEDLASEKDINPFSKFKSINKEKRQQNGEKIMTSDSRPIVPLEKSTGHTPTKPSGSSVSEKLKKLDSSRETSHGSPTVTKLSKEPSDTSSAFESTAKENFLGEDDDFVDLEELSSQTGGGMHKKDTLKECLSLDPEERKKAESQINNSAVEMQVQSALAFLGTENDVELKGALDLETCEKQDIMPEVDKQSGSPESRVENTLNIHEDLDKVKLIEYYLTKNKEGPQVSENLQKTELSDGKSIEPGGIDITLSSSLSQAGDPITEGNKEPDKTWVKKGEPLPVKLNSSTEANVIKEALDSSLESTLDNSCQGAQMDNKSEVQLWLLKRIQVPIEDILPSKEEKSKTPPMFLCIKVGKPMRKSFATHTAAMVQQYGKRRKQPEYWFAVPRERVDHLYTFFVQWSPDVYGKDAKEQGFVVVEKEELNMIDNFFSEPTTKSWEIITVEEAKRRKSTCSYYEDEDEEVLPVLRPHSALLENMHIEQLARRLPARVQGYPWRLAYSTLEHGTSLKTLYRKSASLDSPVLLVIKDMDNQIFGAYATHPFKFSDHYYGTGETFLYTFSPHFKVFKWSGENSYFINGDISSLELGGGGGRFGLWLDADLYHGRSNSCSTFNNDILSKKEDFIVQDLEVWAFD
inactive: [1] 0.03 | [2] 0.093 | [3] 0.036 | [4] 0.016 | [5] -0.058

MRPS26 (UniProt Q9BYN8)
inactive: [1] -0.075 | [2] 0.061 | [3] -0.012 | [4] -0.009 | [5] 0.013

MRPS10 (UniProt P82664)
inactive: [1] -0.019 | [2] -0.102 | [3] 0.065 | [4] 0.132 | [5] 0.025

NSMCE2 (UniProt Q96MF7)
inactive: [1] 0.074 | [2] 0.031 | [3] 0.075 | [4] 0.004 | [5] -0.017

MSTO1 (UniProt Q9BUK6)
inactive: [1] -0.041 | [2] 0.046 | [3] 0.002 | [4] -0.005 | [5] -0.071

NDUFB8 (UniProt O95169)
inactive: [1] 0.049 | [2] 0.045 | [3] 0.02 | [4] -0.002 | [5] 0.089

NAT14 (UniProt Q8WUY8)
inactive: [1] -0.059 | [2] 0.055 | [3] -0.087 | [4] 0.043 | [5] -0.047

MTHFD1, A0A384N5Y3
inactive: [1] -0.063 | [2] 0.138 | [3] -0.022 | [4] -0.002 | [5] -0.113

NANS (UniProt Q9NR45)
inactive: [1] -0.031 | [2] 0.065 | [3] 0.071 | [4] -0.015 | [5] -0.024

MYH10 isoform 3 (UniProt P35580)
inactive: [1] -0.003 | [2] 0.043 | [3] 0.056 | [4] -0.023 | [5] -0.013

NCKAP1 isoform 2 (UniProt Q9Y2A7)
inactive: [1] -0.037 | [2] 0.035 | [3] 0.003 | [4] 0.007 | [5] -0.004

MINK1 (UniProt Q8N4C8)
inactive: [1] -0.036 | [2] 0.024 | [3] -0.01 | [4] 0.037 | [5] 0.005

MKNK1 (UniProt Q9BUB5)
inactive: [1] -0.056 | [2] 0.039 | [3] 0.065 | [4] 0.03 | [5] -0.009

NFATC3 (UniProt Q12968)
inactive: [1] -0.03 | [2] 0.081 | [3] 0.12 | [4] 0.16 | [5] 0.065

NPEPPS (UniProt P55786)
inactive: [1] -0.044 | [2] 0.064 | [3] 0.159 | [4] -0.003 | [5] -0.051

NUP160 (UniProt Q12769)
Chain of UniProt Q12769 (Q12769 whole entry, looked up): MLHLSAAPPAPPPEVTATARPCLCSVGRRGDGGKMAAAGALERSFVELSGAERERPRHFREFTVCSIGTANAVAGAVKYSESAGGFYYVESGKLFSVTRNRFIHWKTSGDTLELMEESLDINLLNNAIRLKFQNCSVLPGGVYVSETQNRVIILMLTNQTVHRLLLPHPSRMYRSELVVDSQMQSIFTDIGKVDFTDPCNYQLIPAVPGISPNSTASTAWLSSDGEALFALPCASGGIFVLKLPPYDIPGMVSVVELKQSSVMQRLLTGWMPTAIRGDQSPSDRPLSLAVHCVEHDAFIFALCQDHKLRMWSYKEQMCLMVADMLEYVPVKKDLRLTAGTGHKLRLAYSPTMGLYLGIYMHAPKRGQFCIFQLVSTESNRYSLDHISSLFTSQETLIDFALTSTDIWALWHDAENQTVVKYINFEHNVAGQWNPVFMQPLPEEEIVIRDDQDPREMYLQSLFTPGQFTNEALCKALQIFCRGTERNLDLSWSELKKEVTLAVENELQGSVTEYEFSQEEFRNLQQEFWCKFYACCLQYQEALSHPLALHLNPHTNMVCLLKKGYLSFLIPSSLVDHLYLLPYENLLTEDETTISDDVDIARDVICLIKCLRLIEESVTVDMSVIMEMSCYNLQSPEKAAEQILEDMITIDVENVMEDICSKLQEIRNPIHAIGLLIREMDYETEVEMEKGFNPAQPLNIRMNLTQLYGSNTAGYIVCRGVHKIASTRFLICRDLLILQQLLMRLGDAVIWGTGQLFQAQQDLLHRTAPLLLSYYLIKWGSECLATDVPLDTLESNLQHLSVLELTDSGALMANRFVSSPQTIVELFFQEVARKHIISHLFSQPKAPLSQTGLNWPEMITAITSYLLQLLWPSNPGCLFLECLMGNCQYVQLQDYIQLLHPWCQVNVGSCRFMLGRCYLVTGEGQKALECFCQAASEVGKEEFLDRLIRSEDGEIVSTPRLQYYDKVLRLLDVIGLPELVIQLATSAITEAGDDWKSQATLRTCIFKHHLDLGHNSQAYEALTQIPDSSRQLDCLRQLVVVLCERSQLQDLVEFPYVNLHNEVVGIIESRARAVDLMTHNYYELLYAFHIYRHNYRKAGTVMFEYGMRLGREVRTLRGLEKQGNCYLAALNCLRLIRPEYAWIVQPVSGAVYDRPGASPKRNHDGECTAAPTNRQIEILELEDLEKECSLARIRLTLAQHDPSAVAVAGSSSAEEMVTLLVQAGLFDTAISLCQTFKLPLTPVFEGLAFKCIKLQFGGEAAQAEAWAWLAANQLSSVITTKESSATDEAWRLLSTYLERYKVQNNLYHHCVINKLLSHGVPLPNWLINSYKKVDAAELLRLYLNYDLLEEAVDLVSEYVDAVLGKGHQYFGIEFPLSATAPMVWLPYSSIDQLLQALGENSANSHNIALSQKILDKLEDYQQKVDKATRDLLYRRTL
inactive: [1] -0.013 | [2] 0.043 | [3] 0.038 | [4] 0.014 | [5] 0.044

NME2P1 (UniProt O60361)
inactive: [1] -0.171 | [2] 0.079 | [3] 0.063 | [4] 0.082 | [5] -0.004

MXRA7 (UniProt P84157)
inactive: [1] 0.008 | [2] 0.167 | [3] 0.293 | [4] 0.002 | [5] 0.024

MPHOSPH10 (UniProt O00566)
inactive: [1] 0.023 | [2] -0.279 | [3] -0.206 | [4] 0.094 | [5] -0.024

NR2C2 isoform 2 (UniProt P49116)
inactive: [1] -0.011 | [2] 0.046 | [3] 0.059 | [4] 0.042 | [5] 0.024

NA, A0A494C071
inactive: [1] -0.172 | [2] -0.016 | [3] 0.236 | [4] 0.07 | [5] 0.072

NTMT1 (UniProt Q9BV86)
Chain of UniProt Q9BV86 (Q9BV86 whole entry, looked up): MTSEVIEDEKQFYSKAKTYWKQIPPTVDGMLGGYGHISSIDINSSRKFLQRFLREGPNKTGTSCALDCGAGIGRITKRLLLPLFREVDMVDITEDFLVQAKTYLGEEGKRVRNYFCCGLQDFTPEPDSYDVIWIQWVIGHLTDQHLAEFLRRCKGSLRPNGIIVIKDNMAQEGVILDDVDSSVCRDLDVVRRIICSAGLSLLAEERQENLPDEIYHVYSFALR
inactive: [1] 0.001 | [2] 0.034 | [3] 0.079 | [4] -0.118 | [5] -0.049

MRPS5 (UniProt P82675)
inactive: [1] -0.017 | [2] 0.009 | [3] -0.03 | [4] 0.063 | [5] -0.077

MKRN2 (UniProt Q9H000)
inactive: [1] 0.029 | [2] 0.046 | [3] 0.143 | [4] 0.122 | [5] -0.017

OXR1 (UniProt Q8N573)
inactive: [1] -0.021 | [2] 0.026 | [3] 0.039 | [4] -0.041 | [5] -0.069

MRPL47 (UniProt Q9HD33)
inactive: [1] 0.042 | [2] -0.108 | [3] -0.131 | [4] 0.087 | [5] -0.01

NNMT (UniProt P40261)
inactive: [1] 0.021 | [2] 0.051 | [3] 0.078 | [4] -0.009 | [5] -0.055

MRPS35 (UniProt P82673)
inactive: [1] -0.011 | [2] -0.03 | [3] -0.033 | [4] 0.143 | [5] -0.004

NHLRC2 (UniProt Q8NBF2)
inactive: [1] -0.027 | [2] 0.038 | [3] 0.127 | [4] 0.009 | [5] 0.024

NFX1 (UniProt Q12986)
Chain of UniProt Q12986 (Q12986 whole entry, looked up): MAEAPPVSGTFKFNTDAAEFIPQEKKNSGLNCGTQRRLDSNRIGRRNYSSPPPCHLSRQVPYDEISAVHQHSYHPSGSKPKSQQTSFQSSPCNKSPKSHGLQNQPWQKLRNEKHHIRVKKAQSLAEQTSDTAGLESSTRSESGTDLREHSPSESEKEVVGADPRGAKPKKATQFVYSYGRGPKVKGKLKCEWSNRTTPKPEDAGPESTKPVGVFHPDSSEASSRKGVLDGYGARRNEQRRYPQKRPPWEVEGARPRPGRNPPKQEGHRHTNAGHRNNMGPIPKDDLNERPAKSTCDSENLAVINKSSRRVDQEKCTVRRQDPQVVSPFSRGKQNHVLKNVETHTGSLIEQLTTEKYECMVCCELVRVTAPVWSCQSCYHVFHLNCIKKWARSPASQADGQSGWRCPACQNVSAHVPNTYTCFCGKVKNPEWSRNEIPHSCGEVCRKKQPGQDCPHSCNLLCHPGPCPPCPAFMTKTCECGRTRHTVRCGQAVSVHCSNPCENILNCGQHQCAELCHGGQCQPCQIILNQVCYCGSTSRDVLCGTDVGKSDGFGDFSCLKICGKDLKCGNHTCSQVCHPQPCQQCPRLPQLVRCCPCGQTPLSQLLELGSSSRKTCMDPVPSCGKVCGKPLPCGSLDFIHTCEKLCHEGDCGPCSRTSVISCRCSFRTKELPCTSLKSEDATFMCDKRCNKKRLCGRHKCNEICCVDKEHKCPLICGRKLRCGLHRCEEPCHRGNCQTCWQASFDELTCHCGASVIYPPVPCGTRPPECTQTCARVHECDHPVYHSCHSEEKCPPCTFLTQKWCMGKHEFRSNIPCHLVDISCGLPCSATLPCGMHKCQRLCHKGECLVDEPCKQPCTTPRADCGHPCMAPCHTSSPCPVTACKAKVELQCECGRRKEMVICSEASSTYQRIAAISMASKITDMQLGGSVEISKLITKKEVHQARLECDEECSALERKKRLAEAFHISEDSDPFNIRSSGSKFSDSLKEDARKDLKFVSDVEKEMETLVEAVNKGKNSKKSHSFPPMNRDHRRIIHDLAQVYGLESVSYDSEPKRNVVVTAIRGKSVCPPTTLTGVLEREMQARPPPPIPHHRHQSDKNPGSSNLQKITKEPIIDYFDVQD
inactive: [1] -0.011 | [2] -0.161 | [3] -0.068 | [4] 0.115 | [5] -0.163

OSTM1 (UniProt Q86WC4)
inactive: [1] 0.023 | [2] 0.036 | [3] 0.058 | [4] -0.091 | [5] -0.013

NUP107 (UniProt P57740)
inactive: [1] -0.02 | [2] -0.043 | [3] 0.051 | [4] 0.052 | [5] 0.025

MITD1 (UniProt Q8WV92)
inactive: [1] -0.058 | [2] 0.022 | [3] -0.326 | [4] 0.045 | [5] 0.06

NOL7 (UniProt Q9UMY1)
inactive: [1] 0.168 | [2] -0.221 | [3] -0.265 | [4] 0.188 | [5] 0.057
